# Measurements as given in PubChem BioAssay (Tox21).
# Several values for one entry are separate records, joined by “and”; a condition that tells them apart may be missing. Equal entries are not always repeated. Inconclusive results are not listed. The source holds several records for some structures; these can differ, active in one and inactive in another. Activity calls are given as the source filed them. The call rests on the fitted dose curve; in most records, active means well fitted inhibition curve with a large enough effect in the repeat runs; inconclusive means weak or mixed curves; inactive means no such curve, though single readings can be large or run the other way.
# Biological target: Cytochrome P450 2C19 (Homo sapiens) (UniProt P33261)
# Sequence (P33261 whole entry, looked up): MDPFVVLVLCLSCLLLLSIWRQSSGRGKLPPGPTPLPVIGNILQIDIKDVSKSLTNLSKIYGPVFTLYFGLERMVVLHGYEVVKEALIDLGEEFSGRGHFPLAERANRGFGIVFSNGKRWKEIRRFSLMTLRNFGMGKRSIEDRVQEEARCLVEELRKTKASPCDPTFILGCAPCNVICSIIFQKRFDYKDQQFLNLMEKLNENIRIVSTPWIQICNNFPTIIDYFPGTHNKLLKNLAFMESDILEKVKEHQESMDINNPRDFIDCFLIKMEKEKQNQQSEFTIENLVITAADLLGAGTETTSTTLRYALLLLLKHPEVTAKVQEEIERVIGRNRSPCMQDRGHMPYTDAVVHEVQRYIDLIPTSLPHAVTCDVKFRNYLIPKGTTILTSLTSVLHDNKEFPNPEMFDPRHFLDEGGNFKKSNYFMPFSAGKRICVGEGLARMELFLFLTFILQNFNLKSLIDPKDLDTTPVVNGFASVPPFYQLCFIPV
# Assay: Cytochrome P450 Family 2 Subfamily C Member 19 (CYP2C19) small molecule antagonists: luciferase reporter qHTS assay (AID 1671197); further: nearly all actives have a fitted effect of over 65% in size
# Conditions: P450-Glo CYP2C19 enzyme, luciferin luminescence, 1 h; series mostly up to 115 µM; activity change, negative = inhibition: at the top concentration
# Source text: National Center for Advancing Translational Sciences [NCATS]
# U.S. Environmental Protection Agency [EPA]
# National Institutes of Environmental Health Sciences [NIEHS]
# National Toxicology Program [NTP]
# U.S. Food and Drug Administration [FDA]
# Cytochrome P450 (CYP) enzymes are membrane-bound hemeproteins that play a key role in metabolism of drugs and xenobiotics. Evaluation of the effect of chemicals on CYP isozymes is useful to minimize the adverse drug reactions and toxicities in drug development process. Tox21 chemicals were tested for their effect on CYP enzyme activities by using P450-Glo (TM) screening systems (Promega Corporation, Madison, WI). These systems provide a luminescent method containing proluciferin substrates and are converted to luciferin products by CYP isozymes. The luciferin products formed are detected with a luciferin detection reagent, and the amount of light produced is proportional to CYP activity. P450-Glo (TM) CYP2C19 screening system (Catalog. No. V9880) was used to detect the compounds that interfere in CYP2C19 activity. The positive control compound used for CYP2C19 assay is ketoconazole (Sigma-Aldrich, St. Louis, MO).
# Tox21 Assay Protocol Summary:
# Two ul of enzyme-substrate mix was dispensed into medium binding white/solid 1536-well plates (Greiner Bio-One North America Inc., Monroe, NC) using a BioRaptr Flying Reagent Dispenser (FRD, Beckman Coulter, Brea, CA). Compounds dissolved in DMSO and positive control (ketoconazole) were transferred to the assay plates at 23 nl using a Pintool station (Wako, San Diego, CA). The assay plates were incubated at room temperature for 10 min. Then 2 ul of NADPH regeneration solution was added to each well of the assay plates using an FRD and incubated at 37C for 1 h. The reaction was stopped by adding 4 ul of detection reagent using an FRD and after 20 min incubation at room temperature the luminescence signal was measured using a ViewLux plate reader (Perkin Elmer, Shelton, CT). Data were expressed as relative luminescence units.
# On the % scale 0 is the no-effect control and ±100 the full control effect; potency means the concentration at half of the fitted maximal effect.
SMILES,Potency,"activity change, negative = inhibition"
CC(O)CNCC(C)O (stereo not given),20.1 µM (active) and 71 µM (active),
CC/C(C)=N/O,inactive,
OC1CCCCC1,inactive,
NC(=O)c1ncn([C@@H]2O[C@H](CO)[C@@H](O)[C@H]2O)n1,inactive,
NC(N)=S,39.1 µM (active),
COc1ccc(N)c(OC)c1,15.3 µM (active) and 35.6 µM (active),
CCCCCCCCC(=O)O,30.7 µM (active),
O=C1O[C@H]([C@H](O)CO)C(O)=C1O,,-6.54% (inactive)
Cc1ccccc1C=O,inactive,
CC(=O)OCCC(C)C,79.7 µM (active),
CC1=CC(=O)CC(C)(C)C1,18.4 µM (active) and inactive,
COc1c2ccoc2cc2oc(=O)ccc12,5.77 µM (active) and 8.94 µM (active),
CC1(C)[C@@H](O[C@H]2O[C@H](C(=O)O)[C@@H](O)[C@H](O)[C@H]2O[C@@H]2O[C@H](C(=O)O)[C@@H](O)[C@H](O)[C@H]2O)CC[C@]2(C)[C@H]3C(=O)C=C4[C@@H]5C[C@@](C)(C(=O)O)CC[C@]5(C)CC[C@@]4(C)[C@]3(C)CC[C@@H]12,inactive,
CCCCC(=O)O,,-5.48% (inactive)
CCn1cc(C(=O)O)c(=O)c2cc3c(cc21)OCO3,51 µM (active),-7.51% [at 23.6 µM] (inactive)
CC(CN1c2ccccc2Sc2ccccc21)N(C)C (stereo not given),8.05 µM (active) and 10 µM (active) and 7.76 µM (active),
O=C(Cl)c1ccc(C(=O)Cl)cc1,inactive,
OCC(CO)(CO)CO,inactive,
CN1CCCC1=O,inactive,
CC1(C)C(=O)N(Cl)C(=O)N1Cl,71.1 µM (active),

SMILES,Potency,"activity change, negative = inhibition"
O=c1c(O)c(-c2ccc(O)c(O)c2)oc2cc(O)cc(O)c12,,-0.378% [at 52.9 µM] (inactive)
C[n+]1ccn(CCO)c1,inactive,
Oc1ccc(Cc2ccccc2O)cc1,36 µM (active) and 39.9 µM (active),
CC(=O)C(C)C,inactive,
CC(COCC(C)OC(=O)c1ccccc1)OC(=O)c1ccccc1 (stereo not given),19.9 µM (active) and 11.2 µM (active),
CC(C)(C)NC[C@H](O)COc1nsnc1N1CCOCC1,inactive,
C1CCCNCC1,inactive,
OB(O)O,,20.7% (inactive)
Cc1ncc(CO)c(CO)c1O,inactive,
CCCCCC(C)=O,81.3 µM (active) and inactive,
N[C@@H](Cc1cc(I)c(Oc2ccc(O)c(I)c2)c(I)c1)C(=O)O,inactive and 74 µM (active),
COc1cc(NC(=O)CC(C)=O)c(OC)cc1Cl,40.1 µM (active) and 39.9 µM (active),
Cc1ccc(Cl)cc1,,-28.4% (inactive)
Cc1cc(C)c(O)c(C)c1,71 µM (active),
CCc1cccc(CC)c1N,inactive and 79.6 µM (active),
O=C1CCCCCCCCCCC1,,3.03% (inactive)
O=Cc1ccc(CO)o1,inactive,
CC/C=C(\C(=O)N[C@@H]1C(=O)N2C(C(=O)OCOC(=O)C(C)(C)C)=C(COC(N)=O)CS[C@H]12)c1csc(N)n1,19.5 µM (active),
Nc1cccc(C(F)(F)F)c1,inactive,
